In all, about 2,100 compounds went through this assay and about 480 (23%) were called active. Another 5% or so got no clear call; they are omitted.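 How the source made its calls: active means fitted curve reaches 40% activation at or below the top valid concentration, in every replicate test; inconclusive means replicate tests disagree on the call; inactive means the rest, including activity in the opposite direction.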 These entries were drawn from the full list. Entries with a potency or affinity are not part of this list.
Assay: PGC1a acetylation increase, cellular AlphaLISA – cell-based, cherry-picked samples, set 6, dose response (AID 720513);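 further: cells made to overexpress flag tagged PGC1a plus GCN5 acetyltransferase by viral infection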
Settings: U2OS PGC1a acetylation AlphaLISA, overnight, 0 = neutral, -100 = inhibitor control; series mostly up to 19.5 µM; activation (acetylation increase): at the top concentration

Activation (acetylation increase), inactive:
COc1ccc2c([N+](=O)[O-])c(N3CCCC3)[nH]c2c1 22.3%
COCCCNC1CS(=O)(=O)CC1O (stereo unspecified) 20%
O=C(c1ccc2ccccc2c1)N1CCCC1 -0.375%
COc1ccc(N(C)S(=O)(=O)c2cccc(C(=O)Nc3ccc(-n4cnnn4)cc3)c2)cc1 36.9%
COc1ccc(CCNC(=O)C(=O)NCC2CCCO2)cc1OC (stereo unspecified) 2.41%
COc1ccc(CCNC(=O)COC(=O)c2ccco2)cc1OC -6.46%
CCC(C)NCCOCCOc1ccc(C)cc1OC (stereo unspecified) 19.7%
CCOC(=O)c1c(C)nc2sc3c(=O)n(-c4ccc(OC)cc4)cnc3c2c1-c1ccc(OC)cc1 28.6%
C[C@H]1CN([C@@H](C)CO)C(=O)c2cc(C#Cc3ccccc3)cnc2O[C@H]1CN(C)C(=O)c1ccccn1 -19.3%
CC1CN(C2CCN(C(=O)c3cccc(Cl)c3)CC2)CC(C)O1 (stereo unspecified) -9.81%
CCOC(=O)C1(CC2CCCCO2)CCN(C(=O)Nc2ccc(SC)cc2)CC1 (stereo unspecified) 12.1%
O=C1c2ccccc2C(=O)N1c1ccc(Cc2ccncc2)cc1 -10.4%
Cc1ccc(CCC(=O)Nc2ccc(Cl)cc2)o1 -15.7%
Cc1ccc(NC(=O)CC2=NC(=O)C(CC(=O)Nc3ccccc3F)S2)cc1 (stereo unspecified) 32.5%
O=C(O)C1CCCN1S(=O)(=O)c1ccc(Br)s1 (stereo unspecified) (tested in a mixture with another compound) 35.3%
COCCNC(=O)CCc1c(C)nc2c(c(C)nn2-c2ccc(C)c(C)c2)c1C 9.63%
C[C@H](CO)N1C[C@H](C)[C@@H](CN(C)Cc2cccnc2)Oc2cc(C3=CCCC3)ccc2S1(=O)=O -34.2%
Cc1cc(C)n(C(=O)c2ccc([N+](=O)[O-])cc2N)n1 -13%
COc1ccc(S(=O)(=O)Nc2ccccc2C)cc1C(=O)N1CCOCC1 8.1%
Cc1ccc(-c2cc(C(=O)N3CCOCC3)c3ccccc3n2)o1 15.8%
O=C(N=Nc1c(O)[nH]c2ccccc12)c1cc(-c2cccs2)[nH]n1 -2.84%
COc1ccccc1NC(=O)/C=C1\SCC(=O)N1C -5.62%
Oc1c(Cl)cc(CN2CCOCC2)c2cccnc12 -25.2%
COc1ccc2c3c([nH]c2c1)[C@H](CO)N(C(=O)c1ccncc1)CC31CN(C(=O)c2ccncc2)C1 -3.27%
Cc1nc(SCC(=O)NC2CCCC2)[nH]c(=O)c1C 9.58%
Cc1ccc(Cl)c(Cn2cnc3c(cnn3C(C)(C)C)c2=O)c1F 7.54%
C[C@H](CO)N1C[C@H](C)[C@@H](CN(C)C(=O)CCN2CCCCC2)Oc2ncc(C#Cc3ccccn3)cc2C1=O 13.1% [at 21 µM]
Cn1nnnc1Sc1ncnc2scc(-c3cc4ccccc4o3)c12 -88.9%
Cc1ccc(N2C(=O)N(CC(=O)Nc3ccc(C)cc3[N+](=O)[O-])C(=O)C2C)cc1 (stereo unspecified) 14.9%
O=C(CC(CC(=O)c1ccc(Br)cc1)c1cccnc1)c1ccc(Br)cc1 -9.39%
Cc1ccc(NC(=O)c2ccc(NCC3CCCO3)c([N+](=O)[O-])c2)cc1Cl (stereo unspecified) -26%
CC(C)(C)c1ccc(OCC(=O)NNC(=O)Nc2ccccc2)cc1 2.26%
CC(C)(C)NC(=O)C(=O)NNC(=O)c1cccc([N+](=O)[O-])c1 9.46%
CCc1ccc(NC(=O)Nc2ccncc2)cc1 -28.2%
N#CC1=C(N)Oc2n[nH]c(-c3ccccc3)c2C1c1ccncc1 (stereo unspecified) -3.54%
CN(CC(=O)NCC1CCCO1)S(=O)(=O)c1cc(Cl)ccc1Cl (stereo unspecified) 0.409% [at 10 µM]
Cc1noc(C)c1CSc1nnc(-c2cccnc2)n1C1CCCCC1C (stereo unspecified) -5.8%
C/C=C/c1ccc2c(c1)O[C@H](CN(C)C(=O)C1CC1)[C@H](C)CN([C@@H](C)CO)S2(=O)=O 24.5%
Cc1ccc(S(=O)(=O)C(C#N)c2nc3ccccc3nc2N2CCCC2)cc1 (stereo unspecified) 3.64%
CCn1nnc(NC(=O)c2ccc(C(C)(C)C)cc2)n1 11%
O=C(NCc1ccc2c(c1)OCO2)c1ccc(NC(=O)C2CCCO2)cc1 (stereo unspecified) 15.6%
CC(C)(C)OC(=O)N1CCCC(C(=O)Nc2cccc(C(=O)NCc3ccccc3)c2)C1 (stereo unspecified) 8.42%
O=C1NC(Nc2nccs2)(C(F)(F)F)C(=O)N1CCc1ccccc1 (stereo unspecified) 36.6%
CC(C)CC(NC(=O)c1ccc(Cl)cc1)C(=O)OCC(=O)c1ccc2c(c1)NC(=O)CO2 (stereo unspecified) -91.4%
Cc1cc(C(=O)Nc2cccc3c2O[C@H](CN(C)C(=O)Nc2ccc4c(c2)OCO4)[C@@H](C)CN([C@H](C)CO)C3=O)n(C)n1 2.12% [at 21 µM]
C[C@H]1CN([C@@H](C)CO)C(=O)c2cccc(NC(=O)c3ccncc3)c2O[C@H]1CN(C)C(=O)Nc1ccc2c(c1)OCO2 -14.8%
C[C@H]1CN([C@@H](C)CO)C(=O)Cc2cc(NS(=O)(=O)c3ccc(F)cc3)ccc2O[C@@H]1CN(C)C(=O)Nc1ccc2c(c1)OCO2 34.1% [at 21 µM]
C[C@H]1CN([C@@H](C)CO)C(=O)CCCn2nncc2CO[C@@H]1CN(C)C(=O)Nc1ccc2c(c1)OCO2 -9.09%
OCCN(Cc1ccccc1)CC1CCCCC1 28.1%
O=C(Nc1ccccc1F)N1CCCCN2[C@@H](CO)[C@@H](c3ccc(C#Cc4ccccc4)cc3)[C@@H]2C1 -77.1% [at 21 µM]
COc1ccc(NC(=O)C2(C)Cc3c(-c4cccc(NC(C)=O)c4)ccnc3O2)cn1 (stereo unspecified) 5.17%
CC(=O)Nc1cccc(-c2ccnc3c2CC(C)(C(=O)Nc2ccc(C(C)C)cc2)O3)c1 (stereo unspecified) 20.8%
C[C@@H]1CCCCO[C@@H](CN(C)CC2CC2)[C@@H](C)CN([C@H](C)CO)C(=O)c2cc(NC(=O)C3CCCCC3)ccc2O1 19.2%
NC(=O)c1ccc(NC(=O)C#Cc2ccccc2)cc1 -15.7%
CC(=O)Nc1ccc(C(=O)OC2CCOC2=O)cc1 (stereo unspecified) -33.4%
COc1ccccc1OCCn1c(C(C)O)nc2ccccc21 (stereo unspecified) -2.54%
COc1ccccc1C(=O)Nc1ccc2c(c1)C(=O)N(C)C[C@H](OC)[C@H](C)CN(CC1CC1)[C@@H](C)CO2 3.86%
CCCn1c(=O)c2ccccc2n2c(SCc3c(C(=O)OCC)oc4ccccc34)nnc12 21.8%
CCCCOc1ccc(/C=C/C(=O)OCC(=O)c2c(N)n(C)c(=O)n(C)c2=O)cc1OCC -26.6% [at 10 µM]
COc1ccccc1-c1ccc([C@@H]2[C@H](CO)N(C(C)=O)C23CN(C(C)=O)C3)cc1 -21.7%
C[C@H](CO)N1C[C@H](C)[C@H](CN(C)S(=O)(=O)c2ccc(F)cc2)Oc2ccc(NS(=O)(=O)c3cn(C)cn3)cc2C1=O 11.4%
O=C(Nc1ccc(C(F)(F)F)cc1)N1C[C@@H]2N[C@H](C1)C2c1ccc(-c2cccc(F)c2)cc1 (stereo partly specified) -102%
CCN(CC)C(=O)c1ccc(O)c(OC)c1 4.18%
C[C@@H]1CCCCO[C@@H](CN(C)C)[C@@H](C)CN([C@H](C)CO)C(=O)c2cc(NS(=O)(=O)c3ccc(Cl)cc3)ccc2O1 21%
C[C@@H]1CCCCO[C@H](CN(C)C(=O)Cc2ccccc2)[C@H](C)CN([C@@H](C)CO)C(=O)c2cc(N(C)C)ccc2O1 6.29%
CC(C)NC(=O)Nc1ccc2c(c1)C(=O)N([C@@H](C)CO)C[C@@H](C)[C@H](CN(C)S(=O)(=O)c1ccccc1)OCCCC[C@@H](C)O2 33%
CC(C)NC(=O)Nc1ccc2c(c1)C(=O)N([C@@H](C)CO)C[C@@H](C)[C@H](CN(C)C(=O)NC(C)C)OCCCC[C@@H](C)O2 5.53%
CCCN(C)C[C@H]1OCCCC[C@@H](C)Oc2ccc(NS(=O)(=O)c3ccc(Cl)cc3)cc2C(=O)N([C@@H](C)CO)C[C@H]1C 17.5%
CC(C)NC(=O)Nc1ccc2c(c1)C(=O)N([C@H](C)CO)C[C@@H](C)[C@H](CN(C)S(=O)(=O)c1ccccc1)OCCCC[C@@H](C)O2 14.8% [at 21 µM]
C[C@@H]1CN([C@@H](C)CO)C(=O)c2cc(N(C)C)ccc2O[C@@H](C)CCCCO[C@H]1CN(C)C(=O)c1ccncc1 -3.64%
COc1ccc(NC(=O)N(C)C[C@@H]2OCCCC[C@@H](C)Oc3ccc(NC(=O)Cc4ccccc4)cc3C(=O)N([C@H](C)CO)C[C@@H]2C)cc1 16.1%
O=C1CC2CS(=O)(=O)CC2N1c1ccc(Cl)cc1Cl (stereo unspecified) 16.7%
NS(=O)(=O)c1ccc(CCNC2CC(=O)N(Cc3ccccc3)C2=O)cc1 (stereo unspecified) -6.93%
O=C1CCN(S(=O)(=O)c2ccc(Cl)cc2)N1 22.7%
Cc1cc(C)n(CCc2nc3c4ccccc4n(CC#N)c(=O)n3n2)n1 0.376%
Cc1ccc(C(=O)Cn2c(C(=O)OCCO)cc3ccccc32)cc1 28.5%
COc1cc(C(=O)O)ccc1Cl -5.01%
Cc1ccc(Cn2ncc(Cl)c(Cl)c2=O)cc1 -95.1%
Cc1noc(C)c1S(=O)(=O)Nc1ccc2c(c1)C(=O)N([C@H](C)CO)C[C@@H](C)[C@@H](CN(C)S(=O)(=O)c1cccs1)OCCCC[C@H](C)O2 35.5%
C[C@H]1CCCCO[C@H](CN(C)C(=O)Nc2cccc3ccccc23)[C@@H](C)CN([C@@H](C)CO)C(=O)c2cc(N(C)C)ccc2O1 26.8%
Cc1ccc(S(=O)(=O)Nc2ccc3c(c2)C(=O)N([C@H](C)CO)C[C@@H](C)[C@@H](CN(C)C(=O)NC(C)C)OCCCC[C@H](C)O3)cc1 31%
Cc1ccc(S(=O)(=O)Nc2ccc3c(c2)C(=O)N([C@H](C)CO)C[C@H](C)[C@H](CN(C)C(=O)NC(C)C)OCCCC[C@@H](C)O3)cc1 -12.8% [at 21 µM]
Cc1noc(C)c1S(=O)(=O)Nc1ccc2c(c1)C(=O)N([C@@H](C)CO)C[C@@H](C)[C@@H](CN(C)CC1CCCCC1)OCCCC[C@@H](C)O2 22.1%
C[C@H](CO)N1C[C@H](C)[C@@H](CN(C)C(=O)Nc2cccc3ccccc23)OCCCC[C@H](C)Oc2ccc(N(C)C)cc2C1=O 20%
COc1ccc(NC(=O)Nc2ccc3c(c2)C(=O)N([C@H](C)CO)C[C@H](C)[C@@H](CN(C)S(=O)(=O)c2ccc(Cl)cc2)O3)cc1 0.725%

outcome, inactive:
CN(Cc1cnc2nc(N)nc(N)c2n1)c1ccc(C(=O)N[C@@H](CCC(=O)O)C(=O)O)cc1

Reference: PubChem BioAssay AID720513 (Broad Institute, 2013)
